Screens from PubChem.
A3G deaminase – APOBEC3G DNA deaminase inhibitors, primary screen, biochemical, fluorescence, single-stranded DNA substrate, uHTS; inhibition, % at 20 µM; actives 0.28% (n = 330,000); recombinant A3G, ssDNA deamination FAM/TAMRA fluorescence; AID 493012, 2011; DNA dC->dU-editing enzyme APOBEC-3G (Homo sapiens), Q9HC16;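 active means inhibition of at least 40% at 20 µM, with no more than 30% in the related APOBEC3A deaminase screen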
PABP FP inh – PABP poly(A) RNA binding inhibitors, primary screen, biochemical, fluorescence polarization, uHTS. Polyadenylate-binding protein 1 (Homo sapiens), P11940. calls only at 35 µM. actives 1% (n = 290,000);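 further: calls also rest on retests at 20 µM and on dose response follow-up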
Target sequence (P11940 whole entry, looked up): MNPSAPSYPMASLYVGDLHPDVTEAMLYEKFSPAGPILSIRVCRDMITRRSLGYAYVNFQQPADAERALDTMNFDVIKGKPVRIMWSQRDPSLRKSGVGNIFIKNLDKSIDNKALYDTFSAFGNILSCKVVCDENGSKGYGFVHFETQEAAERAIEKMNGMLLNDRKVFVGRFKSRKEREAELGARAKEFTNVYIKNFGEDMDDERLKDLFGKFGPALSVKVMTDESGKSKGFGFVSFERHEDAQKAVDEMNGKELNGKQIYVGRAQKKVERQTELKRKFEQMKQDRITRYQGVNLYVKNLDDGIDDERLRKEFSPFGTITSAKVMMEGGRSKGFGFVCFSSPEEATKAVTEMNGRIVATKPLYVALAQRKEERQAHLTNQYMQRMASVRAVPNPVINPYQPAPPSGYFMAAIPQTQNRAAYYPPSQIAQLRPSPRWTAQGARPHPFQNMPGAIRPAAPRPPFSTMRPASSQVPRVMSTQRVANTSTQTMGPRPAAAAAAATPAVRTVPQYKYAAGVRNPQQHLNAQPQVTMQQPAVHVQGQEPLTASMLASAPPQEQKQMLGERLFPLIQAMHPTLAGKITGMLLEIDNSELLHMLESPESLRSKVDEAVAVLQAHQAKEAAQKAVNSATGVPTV
PHOSPHO1 block – PubChem AID 1565. recombinant PHOSPHO1, absorbance phosphatase assay. inhibition, % at 13.3 µM. actives 1.1% (n = 290,000); in the data active means inhibition above about 60%
eIF4H inh – human eIF4H binding inhibitors, primary screen, translation initiation inhibitor project, biochemical, uHTS, fluorescence polarization. Eukaryotic translation initiation factor 4H (Homo sapiens), Q15056. eIF4H fluorescence polarization binding assay. inhibition, % at 35 µM. actives 0.94% (n = 290,000);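 further: calls also rest on retests at 20 µM and on dose response follow-up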
PABP1 MLLE inh – inhibitors of PABP1 MLLE–PAM2 peptide binding, primary screen, biochemical, fluorescence polarization, FITC-PAM2, GST-MLLE; inhibition, % at 20 µM; Polyadenylate-binding protein 1 (Homo sapiens), P11940; actives 0.36% (n = 360,000); AID 588489, 2011; in the data active means inhibition above about 35%, passing the limit was not always enough
A3A deaminase – APOBEC3A ssDNA deaminase inhibitors, primary screen, selectivity assay for APOBEC3G inhibitor project, biochemical, FAM/TAMRA oligo cleavage fluorescence | DNA dC->dU-editing enzyme APOBEC-3A (Homo sapiens), P31941 | recombinant A3A, FAM/TAMRA ssDNA deamination fluorescence | inhibition, % at 20 µM | actives 0.41% (n = 330,000);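 active means at least 40% inhibition at 20 µM here, with at most 30% in a related deaminase screen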
A number is an active result; 0 = inactive; ? = inconclusive; - = not tested or not shown; + = active, no number. An excerpt weighted towards active compounds, which were near 2.6% of everything screened. Unless noted, how the calls were made is not given here.

SMILES	A3G deaminase	PABP FP inh	PHOSPHO1 block	eIF4H inh	PABP1 MLLE inh	A3A deaminase
COCCn1c(C)cc(C2=NNC(=Nc3ccccc3)SC2)c1C	0	0	102	0	0	0
CCC(Oc1ccc(C)c(C)c1)C(=O)N1CCCN(C)CC1 (stereo unspecified)	0	0	0	0	0	0
O=C(NCc1cnc2ccccn12)C1CCC(=O)N(Cc2ccccc2F)C1 (stereo unspecified)	0	0	65.8	0	0	0
Cc1ccc(NC(=O)CN2C(=O)S/C(=C\c3ccc(-c4cccc(C(=O)O)c4C)o3)C2=O)cc1	0	+	0	74	-	0
S=c1[nH]nc(-c2cc(-c3ccccc3)n[nH]2)n1/N=C/C=C/c1ccccc1	0	0	0	0	0	0
O=C(COC(=O)c1ccc(S(=O)(=O)C(F)F)cc1)Nc1cccnc1Cl	0	-	-	-	0	0
COc1ccccc1Nc1nc(-c2sc(NC(=O)CC(C)C)nc2C)cs1	0	0	76.8	0	0	0
CCN(CC)S(=O)(=O)c1cccc(NC(=O)CCNC(=O)NC23CC4CC(CC(C4)C2)C3)c1	0	-	-	-	0	0
COc1cccc2sc3ccc(NCCC4CCCN4C)cc3c(=O)c12 (stereo unspecified)	0	+	0	79	0	0
COc1ccc(NC(=O)Cn2ncc(Cl)c(Cl)c2=O)cc1S(=O)(=O)N1CCOCC1	-	+	0	0	0	-
Cc1ccc(S(=O)(=O)Nc2cc(C)c(O)c(Sc3n[nH]c(C)n3)c2)cc1	0	0	0	0	42	0
CCC1(C)CN=C(c2ccccc2)NC1 (stereo unspecified)	-	-	-	-	0	-
CCC(=O)N1CCCC(C)(C(=O)Nc2nccc3cccnc23)C1 (stereo unspecified)	-	-	-	-	0	-
COc1cc(OC)c2ccc(=O)oc2c1C(CC(=O)N1CCCC(C)C1)c1ccc2c(c1)OCO2 (stereo unspecified)	0	0	0	0	0	0
CCOc1ccc(CN(C)CC(=O)Nc2ccc3c(c2)CCC3)cc1OC	0	0	0	76	0	0
FC(F)(F)c1cnc(-n2cc[nH]c2=S)c(Cl)c1	0	0	98	0	0	0
COCCN(C(=O)CCSc1ccc(F)cc1)c1c(N)n(Cc2ccccc2)c(=O)[nH]c1=O	0	-	-	-	0	0
Fc1ccccc1NC(=S)Nc1cccc2cnccc12	0	0	0	58	37	0
Cc1cccc(NC(=O)CSCC(=O)Nc2cc(C(F)(F)F)ccc2N2CCOCC2)c1	-	-	-	-	0	-
CCCc1nc2ccc(Br)cn2c1Cc1cccc(Cl)c1	-	-	-	-	0	-
CCn1c(SCC(=O)Nc2cccc(OC)c2)nnc1-c1ccc(Cl)cc1	0	0	73.6	0	0	0
Cc1ccc(OCC(=O)Nc2nnc(S(=O)(=O)N3CCCCCC3)s2)cc1	0	0	0	66	0	0
Cc1csc(NC(=O)c2ccc(C(=O)Nc3nc(C)cs3)cc2)n1	0	+	0	?	-	0
CN(C)C(=O)c1cccc(COc2ccc(N3C(N)=NC(N)=NC3(C)C)cc2Cl)c1	-	-	-	-	0	-
O=S(=O)(NC(=S)NC1CCCCC1)c1ccc(Cl)cc1	0	0	0	0	0	0
SMILES	A3G deaminase	PABP FP inh	PHOSPHO1 block	eIF4H inh	PABP1 MLLE inh	A3A deaminase
COc1ccc(NS(=O)(=O)c2cc(-c3nnnn3C)ccc2OC)cc1	0	0	66	0	0	0
COc1ccc(-n2c(COc3ccc(C)cc3)nnc2SCc2ccc(C#N)cc2)cc1	0	0	73	0	0	0
COc1ccc(CN(CC(=O)NCc2ccccc2)C(=O)c2csnn2)cc1	0	0	0	0	0	0
N#Cc1c2n(c3c(=S)nc[nH]c13)CCCCC2	0	0	96	0	0	0
CCOC(=O)c1ccccc1N1C(=O)CSC1=S	0	0	0	0	41	0
O=C(Cn1cnc2scc(-c3ccc(F)cc3)c2c1=O)NCC(c1ccco1)N1CCCC1 (stereo unspecified)	0	-	-	-	0	0
CCCC(C)C(=O)Nc1nc(C)c(-c2csc(Nc3cc(OC)ccc3OC)n2)s1 (stereo unspecified)	0	0	76.8	0	0	0
O=[N+]([O-])c1ccc(Cl)c(/C=N/n2c(C3CCCCC3)n[nH]c2=S)c1	0	0	103	0	0	0
O=C1CC/C=C\C[C@@H](CC(=O)N(CCO)Cc2ccccc2)C(=O)N2CCC[C@H]2CO1	0	-	-	-	0	0
Cc1ccc(S(=O)(=O)OCC(=O)Nc2ccc(C(=O)O)c(O)c2)cc1	-	-	-	-	44	-
CCn1c(Cn2nnc(-c3ccccc3)n2)nnc1SCC(=O)Nc1ccc(N(C)C)cc1	0	0	78.4	0	0	0
Cn1c(CO)cnc1SCc1c(Cl)cccc1Cl	0	0	74.0	0	0	0
C=CCSc1nc(N2CCOCC2)c2c(c1C#N)CC(C)(C)N(C)C2	0	+	0	50	0	0
O=C(CNc1ccc2ccccc2c1)N/N=C/c1ccc(OC(=O)/C=C/c2ccco2)cc1	0	+	0	71	0	0
CC(=O)N(c1ccc2oc(=O)sc2c1)S(=O)(=O)c1ccccc1	0	0	0	0	0	0
O=C(CN1CCN(c2ccccc2O)CC1)Nc1ccc2c(c1)CCC2	0	+	0	2.2	0	0
Cc1cccc(OCCN2C(=O)C(=O)c3cccc(C)c32)c1	0	0	0	1.1	0	0
Cc1ccc(NC(=O)C2CCN(S(=O)(=O)c3ccc4c(c3)C(C)(C)C(=O)N4C)CC2)c(C)c1	0	0	0	0	0	0
Cc1cccnc1C(NC(=O)C1CCN(Cc2ccc3ccccc3n2)CC1)c1ccc(Cl)cc1 (stereo unspecified)	-	-	-	-	0	-
O=C(Nc1ccccc1)N1CCCC2CCCCC21 (stereo unspecified)	0	0	0	0	0	0
CN1C(=O)N(C)C2(c3ccccc3)Nn3c(s/c(=C/c4ccccc4F)c3=O)=NC12c1ccccc1 (stereo unspecified)	0	0	0	0	-	0
N#C/C(=C\c1ccc2c(c1)OCO2)C(N)=S	0	0	0	0	0	0
COc1ccccc1NC(=O)c1ccc(NC(=O)C2CC2)cc1	-	-	-	-	0	-
CC(/C=C/c1ccco1)=N/NC(=O)c1ccc(C)nc1	0	0	0	0	0	0
COc1ccc(-c2cc(C(=O)NN)n(-c3ccccc3)n2)cc1	0	0	0	0	0	0
COC(=O)CN(C)C(=O)c1ccc2nc(Cc3cccc(Cl)c3)oc2c1	0	0	0	0	0	0
O=C(COc1ccccc1)Nc1nnc(S(=O)(=O)N2CCCCC2)s1	0	0	0	0	0	0
